Screens (PubChem BioAssay)
TRHR enhancer – qHTS for Small Molecule Agonists and Allosteric Enhancers of Human TRH Receptor: Primary Screen for Enhancers; enhancement, % at 2 µM; TRHR cells, fluo-8 calcium fluorescence, EC20 TRH enhancement; AID 493056, 2011; 360,000 tested, 0.66% active; Thyrotropin-releasing hormone receptor (Homo sapiens), P34981; in the data active = enhancement above about 30%; note: 0% is about no effect
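TRHR-expressing cells loaded with fluo-8 calcium dye were read kinetically (ex 480/em 530) during compound addition, then stimulated with an EC20 of TRH (10 nM final). Enhancement of the Gq-mediated intracellular calcium response was scored.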
D1 antag – Antagonist of Human D 1 Dopamine Receptor: qHTS | D(1A) dopamine receptor (Homo sapiens), P21728 | HEK293 TREx D1 cells, calcium flux, dopamine EC80; active compounds read low | activity change, negative = inhibition, % at 10 µM | 360,000 tested, 3.2% active; in the data active = activity change below about -30%; note: % is set by controls: 0 for no effect and ±100 for the full control effect
Target sequence (P21728 whole entry, looked up): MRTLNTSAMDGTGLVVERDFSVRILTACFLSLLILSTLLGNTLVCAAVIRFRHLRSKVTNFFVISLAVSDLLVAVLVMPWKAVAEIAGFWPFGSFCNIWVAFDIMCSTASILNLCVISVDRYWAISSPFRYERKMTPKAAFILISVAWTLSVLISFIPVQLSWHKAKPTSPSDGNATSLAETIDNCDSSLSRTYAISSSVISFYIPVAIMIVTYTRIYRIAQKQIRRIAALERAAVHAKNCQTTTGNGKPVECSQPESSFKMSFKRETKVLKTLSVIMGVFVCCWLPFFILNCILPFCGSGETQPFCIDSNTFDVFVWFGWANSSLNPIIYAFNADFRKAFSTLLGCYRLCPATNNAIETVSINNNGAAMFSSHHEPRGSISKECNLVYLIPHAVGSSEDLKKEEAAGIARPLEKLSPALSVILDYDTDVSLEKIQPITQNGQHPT
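Compound effects on dopamine-evoked calcium signalling were measured in tetracycline-induced HEK293 Trex D1 cells. Dopamine at EC80 followed a 180 s compound pre-read, and fluorescence was tracked kinetically for 180 s more.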
D1 agonist – Allosteric Agonists of the Human D1 Dopamine Receptor: qHTS | D(1A) dopamine receptor (Homo sapiens), P21728 | activation, % at 2 µM | HEK293 T-REx D1 cells, calcium flux, agonist mode | 360,000 tested, 1% active; note: 0% is about no effect
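Agonism was scored from calcium flux recorded over 180 s (1 read/s) after pintool compound addition, following a 10-cycle baseline. Cells were inducible force-coupled HEK293 TREx D1, plated overnight at 30 C and loaded with no-wash calcium dye.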
D1 PAM – Potentiators of Human D1 Dopamine Receptor: qHTS | D(1A) dopamine receptor (Homo sapiens), P21728 | HEK293 TREx D1 cells, calcium flux, dopamine EC20 potentiation | potentiation, % at 10 µM | 360,000 tested, 0.036% active; in the data active = potentiation above about 30%; note: 0% is about no effect
TRHR ag – qHTS for Small Molecule Agonists and Allosteric Enhancers of Human TRH Receptor: Primary Screen for Agonists. Thyrotropin-releasing hormone receptor (Homo sapiens), P34981. TRHR cells, calcium flux fluo-8, FDSS agonist mode. activation, % at 2 µM. 360,000 tested, 0.18% active. AID 493084, 2011; note: 0% is about no effect
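Agonist-mode FDSS calcium read (Ex 480/Em 530, 1 s cycles) in 1536-well TRHR cells with fluo-8 dye, after 10-cycle baseline and 23 nL compound addition; TRH at EC20 (10 nM final) added afterwards for the enhancer phase.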
Active calls of the source: *; . = no result given. Hits are enriched below; roughly 4.6% of the tested compounds scored in any of these assays. Cut-off read from the data, not from the text of the source, unless noted: active = activation above about 30%; inactive = the rest.

SMILES	TRHR enhancer	D1 antag	D1 agonist	D1 PAM	TRHR ag
CN(C)c1ccc(/C=C(\C#N)c2nc3ccccc3c(=O)[nH]2)cc1	-1	-27	97*	6	38*
Cc1ccc(NC(=O)CCN2C(=O)NC3(CCCC3)C2=O)c(C)c1	-6	-34*	2	-14	-1
Brc1cccc(-c2nnn3c2nc(NCc2ccc4c(c2)OCO4)c2ccccc23)c1	-3	-2	2	-1	1
CC(C)(C)CNC(=O)c1ccc2c(c1)S(=O)(=O)c1cc(Cl)ccc1C2=O	1	-33*	3	5	-1
CN1CCC(N(C)C(=S)Nc2ccc(SC(F)F)cc2)CC1	-2	-34*	12	-2	1
Cc1nn(C)c(C)c1S(=O)(=O)N(CC(=O)Nc1nccs1)c1ccc(C(C)C)cc1	14	1	1	-2	0
Cc1ccc(CCN2CCN=C2Nc2ccccc2)cc1	0	-17	12	-7	3
CN(C)c1ccc(/C=C2\SC(=S)N(Nc3ncc(C(F)(F)F)cc3Cl)C2=O)cc1	27	-63*	168*	-13	80*
O=C(NCC(=O)N(c1cccnc1)C(C(=O)NC1CCCCC1)c1ccccc1F)c1ccco1 (stereo unspecified)	-10	-2	1	2	-1
CC(=O)COc1ccc2cc(-c3ccccc3)c(=O)oc2c1	-7	-13	9	-3	0
O=C(CN1C(=O)/C(=C\c2cccc(Cl)c2)Sc2ccccc21)NCCCN1CCOCC1	1	-84*	53*	-17	-1
NS(=O)(=O)c1ccc(CCNC(=O)C2CCCN2S(=O)(=O)c2cccc3nsnc23)cc1 (stereo unspecified)	32*	-13	1	-3	0
COc1ccc(C(=O)n2nc(C)cc2C)cc1Br	-3	-3	-2	4	0
COc1ccc(-c2cc(C(=O)N/N=C(\C)c3cccnc3)c3ccccc3n2)c(OC)c1	3	1	4	-7	2
COc1ccccc1OC(C)C(=O)Nc1cccc(-c2nc3ccccc3o2)c1 (stereo unspecified)	6	-8	32*	-1	-1
CCN(CC(=O)NCc1ccc(Cl)cc1)C(=O)c1cccc(S(=O)(=O)Nc2ccc(OC)cc2)c1	-10	-6	0	-1	0
Cn1c(-c2c(N)n(CCc3ccccc3)c3nc4ccccc4nc23)nc2ccccc21	2	11	77*	-5	20
COCCn1cnc2c1c(=O)n(Cc1ccccc1C#N)c(=O)n2Cc1ccccc1	-5	-3	-1	0	0
CN(CC(=O)Nc1ccc(F)c(F)c1F)C(=O)c1ccc2c(c1)OCCO2	2	-16	0	2	0
Cc1cccc(/C=N/N2CCN(c3ccccc3)CC2)c1	7	-1	2	0	1
C(=N\N1CCN(Cc2ccccc2)CC1)/c1ccc(-c2ccccc2)cc1	1	.	1	-7	1
COc1ccccc1/C=C1/SC(=S)N(CCC(=O)Nc2cccnc2)C1=O	1	5	1	-6	1
CC(Nc1nc(N2CCNCC2)nc2ccccc12)c1ccccc1 (stereo unspecified)	-6	-54*	3	-11	0
CCN(CC)c1ccc(C=Nc2ccc(OC)c(S(=O)(=O)N3CCOCC3)c2)c(O)c1	2	-33*	1	-8	-3
CCCCN(CC)CCCNC(=O)Cn1ncc2c3ccccc3n(Cc3ccccc3F)c2c1=O	3	2	8	-2	1
SMILES	TRHR enhancer	D1 antag	D1 agonist	D1 PAM	TRHR ag
O=C(COC(=O)c1cc([N+](=O)[O-])ccc1N1CCOCC1)Nc1ccccc1OC(F)F	-2	-31*	6	-12	0
O=C(N[C@@H](Cc1c[nH]c2ccccc12)C(=O)O)C1CCN(S(=O)(=O)c2cccs2)CC1	-2	-14	2	-3	0
CCN(CC)c1ccc(/C=C2\SC(=O)N(C(C)C)C2=O)o1	-3	-17	51*	-5	13
CC(C)(CNC(=O)Cc1ccc(Br)cc1)N1CCOCC1	-1	-37*	1	-8	0
Cc1cc(NC(=O)c2c(-c3c(F)cccc3Cl)noc2C)no1	-1	-3	11	-1	0
CC1Cc2ccccc2N1C(=O)CN1C(=O)NC(C)(c2ccc3c(c2)OCCO3)C1=O (stereo unspecified)	5	12	38*	5	7
O=C(COc1ccc2ccccc2c1)NC1CC(=O)N(c2ccc(F)cc2)C1 (stereo unspecified)	-3	.	7	0	0
Cc1ccc2cccc(N=Cc3c(C)[nH]n(-c4ccccc4)c3=O)c2n1	-5	2	0	-1	-1
CN(C)c1ccc(S(=O)(=O)NCC(=O)OCC(=O)c2ccc[nH]2)cc1[N+](=O)[O-]	-4	-19	2	1	2
COc1cc(C)c(CN2CCN(CC(=O)Nc3ccccc3C(=O)NC3CC3)CC2)cc1OC	-10	-30*	0	-6	0
Cc1ccc(Nc2nc(NCCO)c3ccccc3n2)cc1C	-5	-38*	13	-11	1
CCc1ccc2nc3sc(C(=O)O)cc3cc2c1	0	36	255*	21	-1
Cc1ccc(C(=O)c2cc3c(cc2[N+](=O)[O-])OCCO3)cc1	-1	-14	2	-8	0
CCC1CN(S(=O)(=O)c2cc(-c3cc(C)no3)ccc2C)c2cc(Cl)ccc2O1 (stereo unspecified)	7	36	7	0	0
Cc1cccc(C)c1NS(=O)(=O)c1cc2c3c(c1)CC(=O)N3CCC2	-2	10	5	-4	-1
CCc1ccc(NC(=O)c2ccc(S(=O)(=O)NCc3cccnc3)cc2)cc1	11	-34*	10	.	1
Cc1ccc(CCNc2ncnc3onc(-c4ccc(Cl)cc4)c23)cc1	2	-11	3	1	0
COc1cccc2cc(C(=O)NCc3ccccc3)c(=N)oc12	-3	0	5	-1	0
CC(=O)c1c(C)[nH]c(C(=O)Nc2cccc(S(=O)(=O)N3CCOCC3)c2)c1C	7	4	2	-5	1
CCOc1ccccc1NC(=O)Cn1c(=O)n(-c2ccccc2)c(=O)c2c1c1cc(C)ccc1n2C	-2	-2	3	-2	0
CN(CC(=O)Nc1ccc(F)cc1)C(=O)CSc1ccc2c(c1)OCCO2	3	1	2	-3	0
CC(C)(C)c1ccc(OCCC(=O)OCC(=O)N2c3ccccc3NC(=O)C2(C)C)cc1	-1	-21	6	-5	1
C=CCN1c2ccccc2[C@]23C[C@@H](C(=O)OC)N(C(=O)NCCC)C2=NC(C(=O)OC)=C(C(=O)OC)[C@H]13	-1	-33*	10	0	0
O=C(/C=C/c1cccs1)Nc1ccncc1	8	-2	0	-3	-1
